Measured values reported in ChEMBL document CHEMBL4513216, “Probing the Open Global Health Chemical Diversity Library for Multistage-Active Starting Points for Next-Generation Antimalarials” (ACS Infect Dis, 2020).
About 2,700 (4%) of roughly 68,000 compounds showed an effect of 50% or more. Shown is part of a subset that was picked to be rich in strong results.

What follows are compounds tested on Plasmodium berghei (assay: Screen against P. berghei liver stage (PbLuc), transformed with Luciferase, at 2uM). Details: tested at 2 uM.
Format: functional, HepG2

Structure (SMILES)	INHIBITION
O=C(c1ccnc(-n2cnnc2)c1)N1CCCC2(CCNC2)C1 (centres undefined)	7.67%
CCc1ccc(C2CC(=O)Nc3c2c(=O)[nH]n3C(C)C)cc1 (centres undefined)	-9.13%
N#CCCN(C(=O)CN1CCCC1c1ccsc1)c1ccccc1F (centres undefined)	73.05%
O=C(c1ccncc1F)N1CC2CC1(C(=O)N1CCCC1)C2	33.14%
CC(NC(=O)CCc1nc(C(C)(C)C)no1)c1nnc2n1CCC2 (centres undefined)	64.2%
CC(C)N(CCCNC(=O)C1CC(=O)N(C)C1)S(C)(=O)=O (centres undefined)	2.97%
CCc1n[nH]c(C2CN(C(=O)c3ncoc3CC)CCO2)n1 (centres undefined)	-15.34%
CCCN1CCN(Cc2cccc(OC)c2)[C@H]2CS(=O)(=O)C[C@H]21	37.76%
CC[C@H]1N(CC2CCOCC2)CCC[C@]12CCC(=O)N2	65.91%
O=C(Nc1ccc2c(ccn2CCN2CCOCC2)c1)c1ccccn1	13.72%
CN(C)C1CCN(C(=O)c2cc(-c3ccn(C)n3)n3ccccc23)CC1	-40.37%
Cc1noc(C2CCN(C(=O)c3ccc(C(F)(F)F)nc3)CC2)n1	5.05%
Cc1ccc([C@@]2(O)CC[C@@H]3CN(S(=O)(=O)C(C)C)C[C@@H]32)cc1	40.31%
COCCCN1CC2(CCC1=O)CCN(Cc1cc(C)no1)CC2	-7.23%
N[C@H]1CN(CCCOc2ccccc2)C[C@@H]1C1CC1	18.64%
CC(C)c1nc2c(n1C)CCN(CC(=O)Nc1nccs1)C2	-15.91%
Cc1cnc2c(c1NCc1ccc(F)cc1)c(=O)n(C)c(=O)n2C	-5.61%
Cc1ccc(C2COCCN2C(=O)c2ccc(CN(C)C)cc2)o1 (centres undefined)	27.84%
Cc1nn(C)c(N(C)C)c1CNCc1cccc(CN(C)C(C)C)c1	44.39%
O=C(c1ccc(F)c(Br)c1)N1CCCN2CCCC2C1 (centres undefined)	-4.48%
CCN(C)C(=O)c1cccc(S(=O)(=O)NCCc2nc(C)cc(=O)[nH]2)c1	7.83%
Cc1ncc(CNCC(C)O)c2cc(C(=O)c3ccc(Br)cc3)oc12 (centres undefined)	-4.01%
Cc1ccc(C(=O)N2CC[C@H]3[C@H]2CCN3CC2CCOCC2)cc1F	-4.54%
Cc1ccsc1CN1CCc2c(nc(N3CCCCC3C)[nH]c2=O)C1 (centres undefined)	-17.99%
CN1C(=O)C(C)(C)COc2cc(NS(=O)(=O)Cc3ccccc3)ccc21	-18.38%
O=C(NCCc1ccsc1)c1ccoc1	52.08%

Structure (SMILES)	INHIBITION
CN(CC(=O)NCC(=O)Nc1ccc(F)cc1)Cc1cccs1	69.13%
Cc1nccn1C1CCCN(C(=O)c2ccc(N(C)C)nc2)C1 (centres undefined)	55.7%
CC1(C)Oc2ccc(NC(=O)c3ccc(=O)[nH]n3)cc2O1	10.43%
c1cncc(CN2CCn3cc(Cn4cccn4)nc3C2)c1	15.39%
O=C(c1ccnn1COc1ccc(Cl)cc1)N1CCOCC1	8.56%
COCCc1noc(CN2CCCc3cccc(OC)c32)n1	-61.35%
Cc1cnc(N2CCc3ncnc(N4CCN(C)CC4)c3CC2)nc1	17.57%
COc1ccc(NC(=O)NC(C)Cn2cccn2)cn1 (centres undefined)	-40.27%
Cc1cc(C(F)(F)F)nc(CNc2cc(C)nc3cc(C)nn23)n1	-15.4%
CN(C)C(=O)N1CCc2onc(C(=O)Nc3cccnc3)c2C1	67.19%
O=C(COCCOc1ccccc1)N1CCCC(n2ccnc2)C1 (centres undefined)	29.12%
O=C(NC1CC1)[C@H]1CN(Cc2ccc3c(c2)OCO3)C[C@H]2OCC[C@@H]12	-0.18%
CC(C#N)CN(C)Cc1cc(Cl)cc2cccnc12 (centres undefined)	28.91%
CC(Cn1cncn1)NCc1csc2c1CCCC2 (centres undefined)	26.75%
CN(Cc1ccco1)[C@@H]1CN(C(=O)c2ccnnc2)[C@@H]2CCCO[C@H]12	7.08%
Cc1noc(C)c1CNC(=O)N(C1CC1)C(C)c1ccco1 (centres undefined)	50.91%
COc1ccc2[nH]c(=O)c(CN(C)CCN3CCCC3)cc2c1	56.16%
Cc1cnn(CC2CCCN2c2ncnc3sccc23)c1 (centres undefined)	37.87%
CCc1cc(C(F)(F)F)c2c(C)nn(CC(=O)O)c2n1	57.33%
CC(NC(=O)c1cc(-c2cccc(Cl)c2)no1)C(=O)N1CCCC1 (centres undefined)	24.29%
CC(C)(C)OC(=O)NCC1CCCCN1Cc1cccnc1 (centres undefined)	24.05%
CC(=O)Nc1cnc(Oc2ccccc2F)nc1	8.41%
CCc1cnc(CN(C(C)=O)C2CCN(CCS(C)(=O)=O)C2)o1 (centres undefined)	-9.62%
Cc1cc(C)n(CC2(CNC(=O)C(c3ccc(F)cc3)N(C)C)CC2)n1 (centres undefined)	-4.04%
CC(C)(C)c1nc(CN2CCN(C(=O)c3cnccn3)CC2)cs1	8.5%
CN(C(=O)CC1=CCCCC1)C1CCCN(CCc2ccccc2)C1 (centres undefined)	73.01%

Structure (SMILES)	INHIBITION
Cc1nc(CN2CCCC(c3nc(C)n4c(C)c(C)sc34)C2)co1 (centres undefined)	-12.89%
Cc1noc(C)c1-c1cncc(C2CCCN2Cc2ccncc2)n1 (centres undefined)	27.8%
Fc1cnc(N2CCn3c(CN4CCCC4)nnc3C2)nc1	-55.08%
CO[C@H]1CCN(Cc2cccs2)[C@@H]2CN(Cc3ccncc3)C[C@H]12	-4.92%
CC(C)OCc1ncn2c1CN(Cc1cccs1)CCC2	16.22%
CN(C)C(=O)C1CCC2(CCN(Cc3ccc4ccccc4n3)CC2)O1 (centres undefined)	23.26%
CC(C)[C@H]1CN(CCCO)C[C@@H]1NC(=O)CCS(C)(=O)=O	25.9%
COc1ccc(C2=CCN(C(=O)C3CCCN(C(N)=O)C3)CC2)cc1 (centres undefined)	-11.91%
CC1c2ncc(Cn3cncn3)n2CCN1C(=O)c1ccccn1 (centres undefined)	23.97%
Cc1cnn(CC2CN(c3ccc(C#N)cn3)CCO2)c1 (centres undefined)	-11.2%
CC(C)(C)c1cc(CN2CCOCC(O)C2)n[nH]1 (centres undefined)	-67.78%
CN(C(=O)Cc1cccs1)C1CCN(c2ccccn2)CC1	16.89%
Cc1ccnn1CCC(=O)N1CCC(c2cnccn2)CC1	55.74%
Cc1nn(C)c(Cl)c1C1CCCN1CC(=O)NCc1ccco1 (centres undefined)	33.61%
CN1C[C@@H](F)[C@@H](OCc2nc3ccccc3[nH]2)C1	40.83%
COc1c(Br)c(C(=O)NC2CCCC2)nn1C	32.75%
O=C(c1ccc2ccccc2c1)C1CCCN(C(=O)Cn2cnnn2)C1 (centres undefined)	56.38%
CCn1c(C)nnc1CN(C)C1CCN(CCn2cccn2)C1 (centres undefined)	-53.72%
CC(C)(C)Oc1ccccc1CNC(=O)C1CCCOC1 (centres undefined)	52.98%
O=C(CCc1nc(C2CC2)no1)c1ccccc1	53.65%
CCc1nc(CN(C)C2CCN(CCS(C)(=O)=O)C2)no1 (centres undefined)	50.72%
CC(C)=CCN1CC2(CCN(Cc3ncc[nH]3)CC2)CC1=O	20.34%
COc1cccc(NC(=O)NCc2cnn(C)c2)c1	7.33%
COc1c(CNCC(O)c2ccccc2F)c(C(C)C)nn1C (centres undefined)	-72.31%
COc1ncc(C2(O)CCN(Cc3cc(F)ccc3F)CC2)c(OC)n1	-48.87%
CCn1nc(CC(C)C)cc1C(=O)NCC(F)(F)F	1.04%

Structure (SMILES)	INHIBITION
COc1c(CNCCC(=O)NC2CCCCC2)c(C(C)C)nn1C	64.16%
Cc1csc(C2CCCN(C(=O)Cn3ccccc3=O)C2)n1 (centres undefined)	42.29%
O=C(Nc1cnn(COc2ccc(F)cc2Cl)c1)C1CC1	25.24%
COCC(=O)N1C[C@H]2CNC[C@@]2(C(=O)NCc2c(C)noc2C)C1	1.8%
CC[C@@H]1N(CC2CCC2)CCC[C@]12CCC(=O)N2Cc1ccncc1	12.28%
COC(=O)C(C)(C)NC(=O)C1CC(=O)N(C2CC2)C1 (centres undefined)	5.15%
O=C(O)c1sccc1Oc1ccc(NC(=O)C2CC2)cc1	19.62%
Cc1ccc2nc(CN(C)Cc3ccc(C)o3)cc(=O)n2c1	5.02%
CN(Cc1nnc(-c2ccco2)o1)C(C(N)=O)c1cccc(F)c1 (centres undefined)	5.64%
COCCO[C@H]1CCN(C(=O)c2cnoc2C)[C@H]1Cc1cnn(C)c1	63.06%
CCn1c(C2CCN(C(=O)c3ccc4sc(C)nc4c3)CC2)n[nH]c1=O	26.49%
CN(C)S(=O)(=O)N1CCC(Oc2ccccn2)CC1	-19.47%
CS(=O)(=O)N1CCC2(CC1)CC(NCc1ccco1)c1ccccc12 (centres undefined)	-9.53%
CCn1cc(-c2cc(C(F)F)n3nc(CCC(=O)O)nc3n2)cn1	61.61%
CCOc1cc(CN(C)CCC#N)ccc1OC(F)F	14.17%
O=C(CCn1c(C(F)(F)F)cc2cccnc21)N1CCOCC1	48.65%
CCC(=O)c1ccc(OCC(=O)NC(C)c2nnc(C)[nH]2)cc1 (centres undefined)	-20.29%
NCc1cn(CC2CCCN(C(=O)NCc3ccc(Cl)cc3)C2)nn1 (centres undefined)	62.51%
NCCn1cc(C(=O)NCc2ccccc2-n2cccn2)nn1	28.67%
Cc1cc(C(=O)N2CCC(c3nccn3Cc3ccncc3)CC2)no1	17.75%
Cc1ccn2ncc(C(=O)N3CCCC(n4cccn4)C3)c2n1 (centres undefined)	5.52%
Cc1nn(C)cc1C1=NS(=O)(=O)N(C)C(C(=O)Nc2ccc(Cl)cc2)=C1	-13.02%
Cc1ccc(-c2noc(CN3CCCC(Cn4cncn4)C3)n2)cc1 (centres undefined)	-35.33%
COc1ccccc1C1(CNc2ccnc(C(=O)N(C)C)c2)CC1	67.44%
CCOCCC(=O)Nc1cccc(Cl)c1C(N)=O	56.89%
O=C(NCc1ccccc1)NCC1CCN(Cc2ccsc2)CC1	51%
